Data taken from PubChem BioAssay (EPA / NIEHS).
“And” between values parts separate entries of the source, which are not always exact repeats. Equal entries are not always repeated. Where a structure was tested more than once in an assay, its records may differ in their call. The source made the active and inactive calls. How the source made its calls: active means hit-call score of the fitted dose curve at least 0.9, where 1 is the maximum; inactive means score below 0.9.

Legend:
[1] = read-out: Thrombomodulin, THBD (gene 7056); assay: BSK_CASM3C_Thrombomodulin: BioMAP Diversity Plus: CASM3C Assay for Thrombomodulin Biomarker Activity (AID 2283051); conditions: primary human coronary artery smooth muscle cells; actives raise or lower the signal;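 further: thrombomodulin protein level measured by ELISA 24 h after dosing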
[2] = read-out: Tissue Factor, F3 (gene 2152); assay: BSK_CASM3C_TissueFactor: BioMAP Diversity Plus: CASM3C Assay for Tissue Factor Biomarker Activity (AID 2283052); conditions: primary human coronary artery smooth muscle cells; actives raise or lower the signal;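 further: cell surface tissue factor protein level read by ELISA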
[3] = read-out: Urokinase-type plasminogen activator receptor (uPAR), PLAUR (gene 5329); assay: BSK_CASM3C_uPAR: BioMAP Diversity Plus: CASM3C Assay for Urokinase-type plasminogen activator receptor (uPAR) Biomarker Activity (AID 2283054); conditions: primary human coronary artery smooth muscle cells; actives raise or lower the signal;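 further: cell-surface uPAR protein level quantified by ELISA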
[4] = read-out: Vascular cell adhesion molecule 1 (VCAM1), VCAM1 (gene 7412); assay: BSK_CASM3C_VCAM1: BioMAP Diversity Plus: CASM3C Assay for Vascular cell adhesion molecule 1 (VCAM1) Biomarker Activity (AID 2283055); conditions: primary human coronary artery smooth muscle cells; actives raise or lower the signal;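 further: VCAM-1 protein level quantified by ELISA on the cells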
[5] = read-out: Collagen III, COL3A1 (gene 1281); assay: BSK_hDFCGF_CollagenIII: BioMAP Diversity Plus: hDFCGF Assay for Collagen III Biomarker Activity (AID 2283056); conditions: primary human foreskin fibroblasts; actives raise or lower the signal
Summary of the method: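 Human foreskin primary fibroblasts were exposed to test chemicals for 24 h, after which collagen III was quantified by ELISA. Activity was fitted bidirectionally against DMSO as negative control and baseline.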

[6] = read-out: Epidermal growth factor receptor (EGFR), EGFR (gene 1956); assay: BSK_hDFCGF_EGFR: BioMAP Diversity Plus: hDFCGF Assay for Epidermal growth factor receptor (EGFR) Biomarker Activity (AID 2283057); conditions: primary human foreskin fibroblasts; actives raise or lower the signal
Summary of the method: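 hDFCGF system, primary human foreskin fibroblasts; compound 24 h; EGFR measured by ELISA; DMSO = negative control/baseline; bidirectional fitting.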

[7] = read-out: Interleukin-8 (IL8), CXCL8 (gene 3576); assay: BSK_hDFCGF_IL8: BioMAP Diversity Plus: hDFCGF Assay for Interleukin-8 (IL8) Biomarker Activity (AID 2283058); conditions: primary human foreskin fibroblasts; actives raise or lower the signal
Summary of the method: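 hDFCGF human dermal fibroblasts; 24 h chemical exposure; IL-8 by ELISA; bidirectional curve fit vs DMSO baseline; gain or loss of signal scored.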

[8] = BSK_hDFCGF_Proliferation: Cell Proliferation Assessment in the BioMAP Diversity Plus: hDFCGF Assay (AID 2283059); conditions: primary human foreskin fibroblasts;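 further: curves fitted for both rise and fall of signal versus DMSO baseline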
Summary of the method: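 This proliferation readout used SRB total-protein staining of human foreskin fibroblasts […], normalized to DMSO with bidirectional curve fitting.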

[9] = read-out: Macrophage colony-stimulating factor (MCSF), CSF1 (gene 1435); assay: BSK_hDFCGF_MCSF: BioMAP Diversity Plus: hDFCGF Assay for Macrophage colony-stimulating factor (MCSF) Biomarker Activity (AID 2283060); conditions: primary human foreskin fibroblasts; actives raise or lower the signal
Summary of the method: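 Human foreskin primary fibroblasts were treated with test chemical for 24 h, and M-CSF was then measured by ELISA. Data were fitted bidirectionally against DMSO as the negative control and activity baseline.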

[10] = BSK_hDFCGF_SRB: Viability Assessment in the BioMAP Diversity Plus: hDFCGF Assay (AID 2283061); conditions: primary human foreskin fibroblasts;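 further: cells exposed to compound for 24 h before the read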
Summary of the method: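 Human foreskin primary fibroblasts were treated with compound and assessed 24 h after dosing. Total protein was measured by sulforhodamine B staining (0.1% SRB after 10% TCA fixation, 560 nm read) as a cytotoxicity marker, with bidirectional fitting against DMSO baseline.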

[11] = read-out: TIMP metallopeptidase inhibitor 1 (TIMP1), TIMP1 (gene 7076); assay: BSK_hDFCGF_TIMP1: BioMAP Diversity Plus: hDFCGF Assay for TIMP metallopeptidase inhibitor 1 (TIMP1) Biomarker Activity (AID 2283062); conditions: primary human foreskin fibroblasts; actives raise or lower the signal
Summary of the method: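 Primary human foreskin fibroblasts in the hDFCGF system were dosed with compound for 24 h, then TIMP-1 was measured by ELISA. Activity was fitted bidirectionally relative to DMSO control; parallel SRB staining assessed cytotoxicity.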

[12] = read-out: Monokine induced gamma interferon (MIG), CXCL9 (gene 4283); assay: BSK_hDFCGF_MIG: BioMAP Diversity Plus: hDFCGF Assay for Monokine induced gamma interferon (MIG) Biomarker Activity (AID 2283063); conditions: primary human foreskin fibroblasts; actives raise or lower the signal
Summary of the method: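 ELISA read-out of MIG from primary human dermal fibroblasts 24 h post-dosing. Gain or loss of signal fitted bidirectionally, DMSO as baseline.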

[13] = read-out: Matrix Metallopeptidase 1 (MMP1), MMP1 (gene 4312); assay: BSK_hDFCGF_MMP1: BioMAP Diversity Plus: hDFCGF Assay for Matrix Metallopeptidase 1 (MMP1) Biomarker Activity (AID 2283064); conditions: primary human foreskin fibroblasts; actives raise or lower the signal
Summary of the method: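 hDFCGF primary fibroblasts (human foreskin); chemical added; 24 h; MMP1 by ELISA; bidirectional fit vs DMSO.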

[14] = read-out: Vascular cell adhesion molecule 1 (VCAM1), VCAM1 (gene 7412); assay: BSK_hDFCGF_VCAM1: BioMAP Diversity Plus: hDFCGF Assay for Vascular cell adhesion molecule 1 (VCAM1) Biomarker Activity (AID 2283065); conditions: primary human foreskin fibroblasts; actives raise or lower the signal
Summary of the method: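 Primary human foreskin fibroblasts (hDFCGF system) were dosed with chemical and VCAM-1 was measured by ELISA 24 h later. Bidirectional curve fitting used DMSO as negative control and activity baseline.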

[15] = read-out: Plasminogen activator inhibitor-1 (PAI1), SERPINE1 (gene 5054); assay: BSK_hDFCGF_PAI1: BioMAP Diversity Plus: hDFCGF Assay for Plasminogen activator inhibitor-1 (PAI1) Biomarker Activity (AID 2283066); conditions: primary human foreskin fibroblasts; actives raise or lower the signal
Summary of the method: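 Primary dermal fibroblasts (human foreskin), hDFCGF system; compound 24 h; PAI-1 by ELISA; bidirectional fit vs DMSO control.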

[16] = read-out: Intercellular Adhesion Molecule 1 (ICAM1), ICAM1 (gene 3383); assay: BSK_KF3CT_ICAM1: BioMAP Diversity Plus: KF3CT Assay for Intercellular Adhesion Molecule 1 (ICAM1) Biomarker Activity (AID 2283067); conditions: primary human keratinocytes with fibroblasts; actives raise or lower the signal
Summary of the method: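 Human keratinocyte plus foreskin fibroblast primary co-culture was exposed to chemical for 24 h. ICAM-1 was then quantified by ELISA, and the data were fit bidirectionally against DMSO as the negative control and baseline.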

[17] = BSK_KF3CT_SRB: Viability Assessment in the BioMAP Diversity Plus: KF3CT Assay (AID 2283069); conditions: primary human keratinocytes with fibroblasts;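 further: fitted for both signal gain and loss against DMSO baseline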
Summary of the method: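 Keratinocytes co-cultured with foreskin fibroblasts (human primary); chemical added, 24 h; fix 10% TCA, stain 0.1% SRB, A560. Bidirectional fit vs DMSO.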

[18] = read-out: Interleukin-1 alpha (IL1a), IL1A (gene 3552); assay: BSK_KF3CT_IL1a: BioMAP Diversity Plus: KF3CT Assay for Interleukin-1 alpha (IL1a) Biomarker Activity (AID 2283070); conditions: primary human keratinocytes with fibroblasts; actives raise or lower the signal
Summary of the method: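 Chemicals were dosed onto co-cultured human keratinocytes and foreskin fibroblasts, IL-1a was quantified by ELISA at 24 h, and activity was fitted in both directions relative to DMSO controls.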

[19] = read-out: Interferon-gamma inducible Protein 10 (IP10), CXCL10 (gene 3627); assay: BSK_hDFCGF_IP10: BioMAP Diversity Plus: hDFCGF Assay for Interferon-gamma inducible Protein 10 (IP10) Biomarker Activity (AID 2283053); conditions: primary human foreskin fibroblasts; actives raise or lower the signal
Summary of the method: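 Primary foreskin fibroblasts, human; 24 h compound exposure; IP-10 by ELISA; bidirectional fit vs DMSO.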

[20] = read-out: Interferon-gamma inducible Protein 10 (IP10), CXCL10 (gene 3627); assay: BSK_KF3CT_IP10: BioMAP Diversity Plus: KF3CT Assay for Interferon-gamma inducible Protein 10 (IP10) Biomarker Activity (AID 2283068); conditions: primary human keratinocytes with fibroblasts; actives raise or lower the signal
Summary of the method: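 Signal is secreted/surface IP-10 by ELISA in a human primary skin co-culture of keratinocytes and foreskin fibroblasts, taken 24 h post-dosing; DMSO served as negative control.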

Measured: AC50

COc1cnc(OC)n2nc(NS(=O)(=O)c3c(OCC(F)F)cccc3C(F)(F)F)nc12
active: [11] 20 µM
inactive: [1] | [2] | [3] | [4] | [5] | [6] | [7] | [8] | [9] | [10] | [11] | [12] | [13] | [14] | [15] | [16] | [17] | [18]

O=C(O)COc1nc(Cl)c(Cl)cc1Cl
not listed: [14] | [20]
inactive: all other assays above

CCCN(CCC)c1c([N+](=O)[O-])cc(S(N)(=O)=O)cc1[N+](=O)[O-]
inactive: [1] | [2] | [5] | [6] | [7] | [9] | [11] | [12] | [13] | [15] | [16] | [17] | [18]
active: [1] 37.6 µM and 34.1 µM | [2] 21.1 µM and 34.7 µM and 30.7 µM | [3] 34.5 µM [middle of 4 runs] | [4] 36.4 µM [middle of 4 runs] | [5] 30.9 µM and 16.5 µM | [7] 34.5 µM | [8] 24.3 µM [middle of 4 runs] | [9] 32.9 µM and 30.5 µM and 31.2 µM | [10] 21.1 µM and 29.3 µM and 31.4 µM | [11] 33.5 µM and 34 µM | [12] 32 µM and 34.1 µM | [13] 33.6 µM and 348 nM | [15] 21.1 µM and 21.6 µM | [17] 34.6 µM

O=C(O)c1nc(Cl)ccc1Cl
inactive: [1] | [2] | [19] | [3] | [4] | [5] | [6] | [7] | [8] | [9] | [10] | [11] | [12] | [13] | [15] | [16] | [17] | [18]
active: [18] 0.148 µM

Oc1ccccc1-c1ccccc1
not listed: [19]
inactive: all other assays above
